# Test results from PubChem BioAssay (NCI).
# About 79,000 compounds went through this panel and 15% of them were active in at least one assay; those are over-represented in the sample as a whole. The source made the active and inactive calls. Rule as the data show it: active = growth inhibition above about 70%; inactive = the rest.
# Test: NCI Yeast Anticancer Drug Screen. Data for the cln2 rad14 strain (AID 165);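 also: 0% = growth equal to vehicle treated cultures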
# Details: S. cerevisiae cln2 rad14 strain, at 50.0 µM, active compounds read high
# Method in brief: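 Relative to vehicle controls, growth inhibition of compound-treated cln2 rad14 yeast was recorded.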
row,Structure (SMILES),growth inhibition
1,c1ccc2scnc2c1,-24.5% (inactive)
2,CN(C)S(=O)(=O)C(C(=O)Nc1ccccc1)c1ccccc1 (stereo not given),-34.7% (inactive)
3,N#CCCn1nc(SC2CCCCC2)c(=O)[nH]c1=O,32.3% (inactive)
4,CCOc1ccc(/C=C(\NC(=O)c2ccccc2)C(=O)Nc2ccccc2)cc1OC,-25.6% (inactive)
5,COc1ccc2nc(-c3ccc(F)cc3)cc(C(=O)O)c2c1,16.9% (inactive)
6,CC(=O)SC12CCCN1C(=O)C1(SC(C)=O)CCCN1C2=O (stereo not given),-28.9% (inactive)
7,O=C(C[n+]1ccncc1)c1cccc([N+](=O)[O-])c1,8.35% (inactive)
8,N#CC(C#N)=C(O)/C(=C/c1ccc(Cl)cc1Cl)NC(=O)c1ccccc1,7.9% (inactive)
9,NC(Cc1cccc2ccccc12)C(=O)O (stereo not given),-48.1% (inactive)
10,O=C(NC(=O)c1ccccc1Cl)Nc1ccc(C(O)(C(F)(F)F)C(F)(F)F)cc1,68.7% (inactive)
11,CCOC(=O)C(CCCOC1CCCCO1)(C(=O)OCC)c1ccccc1 (stereo not given),14.4% (inactive)
12,C(=Nc1ccc2c(c1)Cc1ccccc1-2)c1ccccn1,16.9% (inactive)
13,OCCCc1nc2ccccc2[nH]1,8.85% (inactive)
14,CCN(CC)c1ccc(NCC(O)c2cc(Cl)ccc2OC)cc1 (stereo not given),22.8% (inactive)
15,O=C1C=C(Cl)C(=O)O1,-9.1% (inactive)
16,CCN(CC)CCCC(C)Nc1nccc(/C=C/c2ccc(Cl)cc2)n1 (stereo not given),-1.1% (inactive)
17,CC(Oc1ccccc1)C(O)(c1ccc(N(C)C)cc1)c1ccc(N(C)C)cc1 (stereo not given),8.15% (inactive)
18,CCO/C(O)=C(/C#N)C(=O)NC1=NCCCCC1,-43% (inactive)
19,O=C(O)c1cccc(Cl)c1-c1c(Cl)cccc1C(=O)O,11.8% (inactive)
20,Cc1cccc(N=C/C=C/c2ccccc2)c1C,-50.6% (inactive)

row,Structure (SMILES),growth inhibition
1,CC(C)n1cnc2c(=O)[nH]c(=O)[nH]c21,-39.8% (inactive)
2,N#CC(=C1C=CC(=NO)C=C1)c1ccc(Cl)cc1,-124% (inactive)
3,Cc1ccc(C)c(CNC(=O)NC(C)(C)C)c1,-63.8% (inactive)
4,Cc1ccc2c(-c3ccc4ccccc4c3)c3ccccc3cc2c1,-12.6% (inactive)
5,O=C(/C=C/c1ccc(O)c(O)c1)c1ccc(O)cc1O,4.05% (inactive)
6,CN(C)CCNc1cccc2oc3ccc(O)cc3c(=O)c12,-2.3% (inactive)
7,COc1cc(C)cc2c1C(=O)C(Br)=CC2=O,91.8% (active)
8,COc1cc(OC(=O)/C=C2/CCC(=O)O2)c2c(c1)OC1OC(=O)CC21 (stereo not given),-3.4% (inactive)
9,CCC(=O)c1ccc(F)cc1,20.3% (inactive)
10,Cc1ccc(CO)c(O)c1,6.4% (inactive)
11,O=[N+]([O-])c1ccc(S(=O)(=O)N/N=C/c2cccc3ccccc23)cc1,-15.8% (inactive)
12,CC(=O)OCC1OC(Sc2cccc3ccccc23)C(OC(C)=O)C(OC(C)=O)C1OC(C)=O (stereo not given),-20.8% (inactive)
13,CC1(C)CNC[C@](C)(OCc2ccccc2)N1,11.2% (inactive)
14,CN(C)CC1CCC(=C2CCCC2)C1=O (stereo not given),6.2% (inactive)
15,COc1ccc2nc(NC(=O)C(=O)C(C(=O)c3ccccc3-c3ccccc3)C3OC(=O)c4ccccc43)sc2c1 (stereo not given),0.7% (inactive)
16,CCOC(=O)C(NC(=O)c1cccc(Cl)c1)(N1CCN(c2cc3c(cc2F)c(=O)c(C(=O)O)cn3CC)CC1)C(F)(F)F (stereo not given),4.45% (inactive)
17,NC(N)=NC1CCc2ccccc2C1 (stereo not given),-5.1% (inactive)
18,Nc1nc(SSc2nc(N)nc3c2ncn3C2OC(CO)C(O)C2O)c2ncn(C3OC(CO)C(O)C3O)c2n1 (stereo not given),-34% (inactive)
19,Cc1cccc(N=NC2Sc3nc4ccccc4n3C2=O)c1 (stereo not given),-9.25% (inactive)
20,C=CCCCCCCCCCCCCCCCCC,10.4% (inactive)

# Test: NCI Yeast Anticancer Drug Screen. Data for the bub3 strain (AID 167)
# Details: S. cerevisiae bub3 mutant strain, at 50.0 µM, active compounds read high
# Method in brief: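 Mutant yeast screening strain plus compound; vehicle-treated cultures serve as the 0% inhibition reference.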
row,Structure (SMILES),growth inhibition
1,c1ccc2scnc2c1,29.2% (inactive)
2,CN(C)S(=O)(=O)C(C(=O)Nc1ccccc1)c1ccccc1 (stereo not given),-5.95% (inactive)
3,N#CCCn1nc(SC2CCCCC2)c(=O)[nH]c1=O,4.75% (inactive)
4,CCOc1ccc(/C=C(\NC(=O)c2ccccc2)C(=O)Nc2ccccc2)cc1OC,-0.15% (inactive)
5,COc1ccc2nc(-c3ccc(F)cc3)cc(C(=O)O)c2c1,10.2% (inactive)
6,CC(=O)SC12CCCN1C(=O)C1(SC(C)=O)CCCN1C2=O (stereo not given),3.3% (inactive)
7,O=C(C[n+]1ccncc1)c1cccc([N+](=O)[O-])c1,7.65% (inactive)
8,N#CC(C#N)=C(O)/C(=C/c1ccc(Cl)cc1Cl)NC(=O)c1ccccc1,-13.3% (inactive)
9,NC(Cc1cccc2ccccc12)C(=O)O (stereo not given),-7.3% (inactive)
10,O=C(NC(=O)c1ccccc1Cl)Nc1ccc(C(O)(C(F)(F)F)C(F)(F)F)cc1,34.3% (inactive)
11,CCOC(=O)C(CCCOC1CCCCO1)(C(=O)OCC)c1ccccc1 (stereo not given),8.8% (inactive)
12,C(=Nc1ccc2c(c1)Cc1ccccc1-2)c1ccccn1,-22.8% (inactive)
13,OCCCc1nc2ccccc2[nH]1,-17.7% (inactive)
14,CCN(CC)c1ccc(NCC(O)c2cc(Cl)ccc2OC)cc1 (stereo not given),-6.3% (inactive)
15,O=C1C=C(Cl)C(=O)O1,-8% (inactive)
16,CCN(CC)CCCC(C)Nc1nccc(/C=C/c2ccc(Cl)cc2)n1 (stereo not given),14% (inactive)
17,CC(Oc1ccccc1)C(O)(c1ccc(N(C)C)cc1)c1ccc(N(C)C)cc1 (stereo not given),1.4% (inactive)
18,CCO/C(O)=C(/C#N)C(=O)NC1=NCCCCC1,4.65% (inactive)
19,O=C(O)c1cccc(Cl)c1-c1c(Cl)cccc1C(=O)O,17.3% (inactive)
20,Cc1cccc(N=C/C=C/c2ccccc2)c1C,-4.7% (inactive)

row,Structure (SMILES),growth inhibition
1,CC(C)n1cnc2c(=O)[nH]c(=O)[nH]c21,-5.2% (inactive)
2,N#CC(=C1C=CC(=NO)C=C1)c1ccc(Cl)cc1,20.9% (inactive)
3,Cc1ccc(C)c(CNC(=O)NC(C)(C)C)c1,-11.2% (inactive)
4,Cc1ccc2c(-c3ccc4ccccc4c3)c3ccccc3cc2c1,-2.35% (inactive)
5,O=C(/C=C/c1ccc(O)c(O)c1)c1ccc(O)cc1O,-40.6% (inactive)
6,CN(C)CCNc1cccc2oc3ccc(O)cc3c(=O)c12,-4.95% (inactive)
7,COc1cc(C)cc2c1C(=O)C(Br)=CC2=O,91.8% (active)
8,COc1cc(OC(=O)/C=C2/CCC(=O)O2)c2c(c1)OC1OC(=O)CC21 (stereo not given),-1.9% (inactive)
9,CCC(=O)c1ccc(F)cc1,-5.3% (inactive)
10,Cc1ccc(CO)c(O)c1,3.75% (inactive)
11,O=[N+]([O-])c1ccc(S(=O)(=O)N/N=C/c2cccc3ccccc23)cc1,-0.3% (inactive)
12,CC(=O)OCC1OC(Sc2cccc3ccccc23)C(OC(C)=O)C(OC(C)=O)C1OC(C)=O (stereo not given),0% (inactive)
13,CC1(C)CNC[C@](C)(OCc2ccccc2)N1,10.9% (inactive)
14,CN(C)CC1CCC(=C2CCCC2)C1=O (stereo not given),3.6% (inactive)
15,COc1ccc2nc(NC(=O)C(=O)C(C(=O)c3ccccc3-c3ccccc3)C3OC(=O)c4ccccc43)sc2c1 (stereo not given),-1.1% (inactive)
16,CCOC(=O)C(NC(=O)c1cccc(Cl)c1)(N1CCN(c2cc3c(cc2F)c(=O)c(C(=O)O)cn3CC)CC1)C(F)(F)F (stereo not given),-16.8% (inactive)
17,NC(N)=NC1CCc2ccccc2C1 (stereo not given),-0.6% (inactive)
18,Nc1nc(SSc2nc(N)nc3c2ncn3C2OC(CO)C(O)C2O)c2ncn(C3OC(CO)C(O)C3O)c2n1 (stereo not given),9.45% (inactive)
19,Cc1cccc(N=NC2Sc3nc4ccccc4n3C2=O)c1 (stereo not given),2.25% (inactive)
20,C=CCCCCCCCCCCCCCCCCC,-16.1% (inactive)
